Compound activity deposited in PubChem by several laboratories.
ROMK primary = ROMK potassium channel modulators, primary screen, cell-based, thallium flux, MLSMR library; Tet-inducible ROMK, thallium flux fluorescence; actives lie on both sides; B-score at 10 µM; hit rate 2% among 130,000; AID 1918, 2009;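 active means signal ratio slope over the read window, or its plate-corrected B-score, at least 3 SD from the plate mean, either direction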;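 further: B-score of the F/F0 ratio slope over 7 to 12 s after thallium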
TNF death inh = inhibitors of TNF-alpha triggered necroptosis, primary screen, cell-based, Jurkat FADD-/-, single concentration; hit rate 0.068% among 220,000; activation (protection from cell death), % at 10 µM; Jurkat FADD-/- TNF necroptosis rescue, ATP luminescence, 24 h; 0 = TNF only, 100 = no-TNF cells; AID 463075, 2010;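 active means activation, meaning protection from cell death, of at least 50% relative to plate controls; inactive means activation below 50%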;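 further: necroptosis triggered by 40 ng/mL TNF-alpha added together with compound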
Calpain2 inh = inhibitors of pig calpain II, primary screen, biochemical, fluorogenic peptide substrate, 1536-well | hit rate 0.37% among 220,000 | purified calpain II, 30 min | inhibition, % at 16 µM;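 active means inhibition above about 50%, limit read from the data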
14-3-3 Bad inh = inhibitors of 14-3-3 zeta/Bad binding, primary screen, biochemical, TR-FRET, bovine 14-3-3 zeta; 14-3-3 protein zeta/delta (Bos taurus), P63103; TR-FRET 14-3-3zeta/Dy647-pBad peptide displacement, 1 h; inhibition, % at 21.7 µM; hit rate 0.71% among 220,000;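 active means inhibition above about 70%, limit read from the data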
Target sequence (P63103 whole entry, looked up): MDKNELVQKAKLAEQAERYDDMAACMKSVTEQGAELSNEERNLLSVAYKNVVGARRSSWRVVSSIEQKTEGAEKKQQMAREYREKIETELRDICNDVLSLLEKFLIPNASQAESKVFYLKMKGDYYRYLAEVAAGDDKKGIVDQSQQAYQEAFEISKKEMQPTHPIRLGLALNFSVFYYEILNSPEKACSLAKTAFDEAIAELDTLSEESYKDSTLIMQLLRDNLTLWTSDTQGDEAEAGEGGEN
Efa HMGR inh = inhibitors of E. faecalis class II HMGR, primary screen, biochemical, Enterococcus faecalis; inhibition, % at 10 µM; purified E. faecalis HMGR, NADPH absorbance 340 nm kinetic; hit rate 0.41% among 190,000; AID 1066, 2008;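 active means inhibition above a set limit, the median over all tested compounds plus 3 SD, cut at about 9.5% in these data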;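 further: enzyme runs in reverse so mevalonate oxidation gives rising NADPH absorbance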
L929 necroptosis = inhibitors of zVAD-triggered necroptosis, primary screen, L929 cells; L929 zVAD necroptosis rescue, ATP luminescence, 24 h; with zVAD 60 µM; viability rescue, % at 10 µM; hit rate 0.38% among 220,000;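 active means activation, scaled between plate controls, above about 75%, limit read from the data; inactive means activation under that limit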
Large screens that a line does not name were inactive; [ ] = remark or other dose. An excerpt weighted towards active compounds, which were near 3% of everything screened.

COc1ccccc1NC(=O)NCCN1CCNC1=O	none (no result: ROMK primary, Efa HMGR inh)
O=C(Nc1nccs1)c1ccc(N2C(=O)C3CCCCC3C2=O)cc1 (centres undefined)	none
Cc1ccc(NC(=O)CN2C(=O)NC(Cc3ccccc3)C2=O)c(Br)c1 (centres undefined)	Efa HMGR inh 10
COc1ccc(CCC(=O)NNC(=S)Nc2cccc(C(C)=O)c2)cc1	none (no result: ROMK primary)
O=C(CSc1nc2ccccc2c(=O)n1NC(=O)Cc1ccccc1)NCc1ccccc1Cl	none (no result: ROMK primary)
O=[N+]([O-])c1ccc(C(=Nc2cccc3ccccc23)N2CCOCC2)cc1	14-3-3 Bad inh 97[fluorescence artefact?] (no result: ROMK primary)
O=C(NCc1ccccc1Cl)C1CCCN(c2nc3ccsc3c(=O)s2)C1 (centres undefined)	Calpain2 inh 53
O=C(O)c1cc([N+](=O)[O-])ccc1NCc1ccccc1	none
CCC(CC)C(=O)c1c[nH]c(C(=O)NCc2ccco2)c1	none (no result: ROMK primary)
COCCNC(=O)/C(C#N)=C/c1ccc(OCc2ccc(F)cc2)cc1	none
CC(Sc1nnc(NCc2ccccc2)s1)C(=O)Nc1ccc2c(c1)C(=O)c1ccccc1C2=O (centres undefined)	TNF death inh 80
CSc1ccccc1NC(=O)COc1ccccc1C	Calpain2 inh 69
CC(C)(C)NC(=O)/C(=C/c1ccco1)c1ccccc1	none (no result: ROMK primary)
O=C(NCC(=O)N(Cc1cccs1)C(C(=O)NC1CCCCC1)c1ccncc1)c1ccco1 (centres undefined)	Efa HMGR inh 11
CN(Cc1ccc(F)cc1)C(=O)c1ccc2c(c1)NC(=O)CS2	Efa HMGR inh 12
c1csc(-c2nnc(N3CCOCC3)c3ccccc23)c1	Efa HMGR inh 11
O=C(NC(=S)Nc1cccc(C(F)(F)F)c1)c1csnn1	ROMK primary 8.8
COc1cc(CO)c(Br)cc1OCC(=O)Nc1ccccc1C	none
Cc1ccccc1OCCCN1CCCC1	14-3-3 Bad inh 76 (no result: ROMK primary)
Nc1nc2ccccc2n1/N=C/c1cccnc1	ROMK primary 2.2
Cn1c(=O)c(C(=O)CN2CCCCCC2)c(N)n(Cc2ccccc2)c1=O	none
Nc1cc(-c2nn[nH]n2)ccc1F	14-3-3 Bad inh 72 (no result: ROMK primary)
COC(=O)C1=C(C)N(Cc2ccco2)C(=O)N[C@@H]1c1ccccc1	Efa HMGR inh 11
Fc1ccccc1CNc1ccc(Cl)cc1	TNF death inh 81, L929 necroptosis 97 (no result: ROMK primary)
O=C(NCc1cccnc1)c1ccccc1CCc1ccccc1	Calpain2 inh 50
CC1(C)C(=O)N(OCc2ccccc2)C(C)(C)C(=O)N1OCc1ccccc1	none
c1ccc2c(N3CCCCC3)nnc(N3CCCCC3)c2c1	TNF death inh 78
COc1cc(Sc2ccc(C)cc2)c(OC)cc1N	14-3-3 Bad inh 76
O=c1cc(-c2cccs2)oc2ccc(Cl)cc12	none (no result: ROMK primary)
Cc1cccc(C(=O)NC(=S)NNC(=O)COc2c(C)cccc2C)c1	ROMK primary 2.7
COc1ccc(/C=C(/C(=O)c2cccs2)N2C=CC=CC2=C(C#N)C#N)cc1	none (no result: ROMK primary)
COc1cc([N+](=O)[O-])ccc1-c1ccc(C(=O)Nc2ccc(NC(C)=O)cc2)o1	14-3-3 Bad inh 95[fluorescence artefact?] (no result: ROMK primary)
O=C(CCS(=O)(=O)c1ccccc1)Nc1cccc2c1C(=O)NC2=O	none
COCCn1nnnc1CN1CCN2CCCC2C1 (centres undefined)	14-3-3 Bad inh 86
CCC(=O)c1c[nH]c(C(=O)NCc2cccnc2)c1	14-3-3 Bad inh 80
COc1ccc(NC(=O)c2ccc(C(=O)c3cc(OC)ccc3OC)cc2)cc1	none (no result: ROMK primary)
O=C(N/N=C/c1ccco1)c1cc(-c2cccc3ccccc23)n[nH]1	none (no result: ROMK primary)
O=C(Nc1c2c(nc3c1CCC3)CCCC2)c1ccccn1	none
Cc1cc(C)cc(OCC(=O)Nc2ccc(N3CCCC3)cc2)c1	14-3-3 Bad inh 100[fluorescence artefact?] (no result: ROMK primary)
COC(=O)C(NC(=O)c1ccc(C)cc1)(Nc1cccc(C)n1)C(F)(F)F (centres undefined)	none (no result: ROMK primary)
COc1ccc(NC(=O)c2ccc(-c3ccc([N+](=O)[O-])cc3)o2)cc1OC	none
